# Assay results taken from PubChem BioAssay (Tox21).
# A number with no mark means an inactive call. Records with an inconclusive call do not appear. Where a call stands in place of a potency, no number is given. The source made the active and inactive calls. Unless noted, the call rests on the fitted dose curve.
# How the values were obtained:
# [1] = Nuclear factor erythroid 2-related factor 2/antioxidant responsive element (Nrf2/ARE) small molecule agonists: qHTS cell viability counter screen in human keratinocytes (AID 1919968; active means well fitted curve in the direction sought with a large enough effect in the repeat runs; an effect the other way counts as inactive or inconclusive; further: nearly all actives have a fitted effect of over 55% in size; further: potency means the concentration at half of the fitted maximal effect)
# In short: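 Cells of the KeratinoSens line were plated at 1,500 per well and left for 5 h before compound transfer from DMSO stocks. After a 23 h incubation (37 C, 5% CO2), CellTiter-Fluor was added. Signal was taken as fluorescence intensity 1 h later.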
# [2] = Nuclear factor erythroid 2-related factor 2/antioxidant responsive element (Nrf2/ARE) small molecule agonists: luciferase reporter gene qHTS assay in human keratinocytes (AID 1919969); further: nearly all actives have a fitted effect of over 35% in size; further: potency means the concentration at half of the fitted maximal effect
# [3] = biological target: Gonadotropin-releasing hormone receptor (Homo sapiens) (UniProt P30968); experiment: Human gonadotropin-releasing hormone receptor (GnRHR) small molecule agonists, calcium flux assay in GnRHR-HEK293 cells (AID 1920063); further: nearly all actives have a fitted effect of over 35% in size
# In short: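 Compounds dissolved in DMSO are pin-transferred onto dye-loaded GnRHR-HEK293 cells, which were seeded 18 h before at 37 C/5% CO2. Calcium signal is read as fluorescence intensity at 1 s intervals for 3 min.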
# [4] = biological target: KiSS-1 receptor (Homo sapiens) (UniProt Q969F8); experiment: Human kisspeptin (KISS1R) small molecule agonists, calcium flux assay in KISS1R-HEK293 cells (AID 1920064; active means well fitted curve in the direction sought with a large enough effect in the repeat runs; an effect the other way counts as inactive or inconclusive)
# In short: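 Cell line: HEK293, stable human KISS1R. Dye loading 1 h at 37 C after 18 h culture. Read: kinetic fluorescence, 480/540 nm, 3 min at 1 s intervals.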
# [5] = G protein-coupled receptor (GPCR) small molecule agonists, calcium flux assay: HEK293 wild type cell line counter screen (AID 1920065)
# In short: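 Tox21 10K compounds, 15 concentrations each in triplicate, pin-transferred in DMSO onto dye-loaded cells; kinetic read at 480/540 nm for 3 min, 1 s intervals.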
# [6] = p53 small molecule agonists, cell-based qHTS assay with human liver microsomes (AID 1963577)
# In short: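 p53RE-bla reporter cells were pre-incubated 5 h at 37 C, then treated with compounds plus human liver microsomes (0.5 mg/mL final) and NADPH (0.5 mg/mL final) for 16 h at 37 C. Beta-lactamase activity was read by LiveBLAzer fluorescence after 2 h at room temperature.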
# [7] = p53 small molecule agonists, cell-based qHTS assay with rat liver microsomes (AID 1963578)
# In short: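 p53RE-bla cells were exposed to compounds together with rat liver microsomes (0.5 mg/mL final) and NADPH (0.5 mg/mL final) for 16 h at 37 C, then read by LiveBLAzer beta-lactamase fluorescence after 2 h at room temperature.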
# [8] = p53 small molecule agonists, cell-based qHTS assay with human liver microsomes: qHTS cell viability counter screen (AID 1963579); further: nearly all actives have a fitted effect of over 45% in size; further: potency means the concentration at half of the fitted maximal effect
# In short: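 p53RE-bla cells (4,000/well) were pre-incubated 5 h at 37 C, then given compounds in DMSO plus human liver microsomes (0.5 mg/mL final) and NADPH (0.5 mg/mL final) for 16 h at 37 C. Viability was read by CellTiter-Glo luminescence.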
# [9] = p53 small molecule agonists, cell-based qHTS assay: qHTS cell viability counter screen (AID 1963581); further: nearly all actives have a fitted effect of over 45% in size
# In short: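 ATP content measured by luminescence in HCT-116 p53RE-bla cells treated 16 h at 37 C, same wells as the reporter screen.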
# [10] = p53 small molecule agonists, cell-based qHTS assay (AID 1963582; active means well fitted activation curve with a large enough effect in the signal ratio in the repeat runs, not every such curve was filed as active; the % refers to the signal ratio)
# In short: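 16 h compound exposure (37 C) of p53 response element–bla cells, preceded by 5 h recovery at 37 C/5% CO2; read-out via LiveBLAzer B/G FRET substrate, 2 h RT, fluorescence intensity.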
# [11] = biological target: 5-hydroxytryptamine receptor 2A (Homo sapiens) (UniProt P28223); experiment: 5-hydroxytryptamine receptor 2A (HTR2A) small molecule antagonists, cell-based qHTS assay (AID 1963586); further: nearly all actives have a fitted effect of over 45% in size
# In short: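 CHO cells stably expressing human HTR2A were plated for 18 h at 37 C, then loaded with calcium dye for 1 h. Compounds were preincubated 5 min at room temperature before DOI (4 nM solution) was added. Kinetic fluorescence was read for 3 min.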
# [12] = biological target: 5-hydroxytryptamine receptor 2A (Homo sapiens) (UniProt P28223); experiment: 5-hydroxytryptamine receptor 2A (HTR2A) small molecule agonists, cell-based qHTS assay (AID 1963587); further: nearly all actives have a fitted effect of over 30% in size
# In short: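 CHO cells stably expressing human HTR2A, plated 18 h, loaded with calcium dye 1 h at 37 C. Agonist mode: compounds added and intracellular calcium fluorescence recorded kinetically for 2 min at 1 sec intervals.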
# [13] = biological target: Muscarinic acetylcholine receptor M1 (Homo sapiens) (UniProt P11229); experiment: Cholinergic receptor muscarinic 1 (CHRM1) small molecule antagonists, cell-based qHTS assay (AID 1963588); further: nearly all actives have a fitted effect of over 40% in size
# In short: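 Compounds were tested at 15 concentrations in three independent runs. Dye-loaded CHRM1-CHO cells were exposed 5 min at room temperature before stimulation by acetylcholine added at 50nM. Intracellular calcium was read kinetically on FDSS for 3 min.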
# [14] = biological target: Muscarinic acetylcholine receptor M1 (Homo sapiens) (UniProt P11229); experiment: Cholinergic receptor muscarinic 1 (CHRM1) small molecule agonists, cell-based qHTS assay (AID 1963589); further: nearly all actives have a fitted effect of over 35% in size
# In short: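 Homogeneous fluorescence calcium flux, agonist mode. Human M1-expressing CHO cells; compound dosed at 15 concentrations, three independent runs; signal sampled every 1 sec.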
# [15] = cAMP Responsive Elements (CRE) small molecule agonists, cell-based qHTS assay (AID 1963590)
# In short: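 HEK 293T cells stably bearing CRE-bla were plated at 2,000 cells per well and rested 18 h. Compounds, positive controls or DMSO were added for 3 h at 37 C. LiveBLAzer B/G substrate was then loaded for 2 h at room temperature.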
# [16] = cAMP Responsive Elements (CRE) small molecule antagonists, cell-based qHTS assay (AID 1963591; active means well fitted inhibition curve with a large enough effect in the signal ratio in the repeat runs, not every such curve was filed as active; the % refers to the signal ratio)
# In short: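 First, CRE-bla HEK293T cells settled 18 h at 37 C. Next, compound and 0.25 uM final NKH477 were applied for 3 h. Last, LiveBLAzer B/G substrate was loaded for 2 h at room temperature.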
# [17] = biological target: Beta-2 adrenergic receptor (Homo sapiens) (UniProt P07550); experiment: Adrenergic beta2 receptor (ADRB2) small molecule antagonists, cell-based qHTS assay (AID 1963592); further: nearly all actives have a fitted effect of over 50% in size; further: potency means the concentration at half of the fitted maximal effect; on activity change, negative = inhibition: series mostly up to about 92 µM
# In short: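 Assay format: CHO-ADRB2 cells, 18-20hr seeding at 37C/5% CO2, then compound plus 1nM isoproterenol agonist mix for 0.5hr RT. Homogeneous time-resolved fluorescence cAMP detection after 1hr, expressed as 665/615 nm ratio.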
# [18] = biological target: D(2) dopamine receptor (Homo sapiens) (UniProt P14416); experiment: Dopamine D2 receptor (DRD2) small molecule agonists, cell-based qHTS assay (AID 1963594); further: nearly all actives have a fitted effect of over 35% in size
# In short: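 HEK293 cells stably expressing human DRD2, pre-treated with PDE inhibitor Ro20-1724 (0.1 mM final) and compound 10 min at room temperature, then stimulated with NKH477 (200nM […]) for 30 min. cAMP read by HTRF (665/620 nm).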
# [19] = biological target: D(2) dopamine receptor (Homo sapiens) (UniProt P14416); experiment: Dopamine D2 receptor (DRD2) small molecule antagonists, cell-based qHTS assay (AID 1963595; active means well fitted inhibition curve with a large enough effect in the signal ratio in the repeat runs, with a control signal flat; the % refers to the signal ratio)
# In short: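 Stable D2 receptor HEK293 line, 24 h after seeding. Compound preincubated 10 min, then quinpirole (12 nM) with forskolin analogue NKH477 (200 nM), 30 min, room temperature. Detection by time-resolved FRET of cAMP.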
# [20] = biological target: Beta-2 adrenergic receptor (Homo sapiens) (UniProt P07550); experiment: Adrenergic beta2 receptor (ADRB2) small molecule agonists, cell-based qHTS assay (AID 1963593);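 further: CHO cells stably overexpressing human ADRB2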
# In short: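 CHO cells stably over-expressing ADRB2 were plated overnight at 37C, then dosed with compounds plus a stimulation mix containing 100uM IBMX and 25uM Ro-20-1724 for 0.5hr at room temperature. cAMP was measured by HTRF competition, 1hr.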
# KiSS-1 receptor (Homo sapiens), sequence (Q969F8 whole entry, looked up): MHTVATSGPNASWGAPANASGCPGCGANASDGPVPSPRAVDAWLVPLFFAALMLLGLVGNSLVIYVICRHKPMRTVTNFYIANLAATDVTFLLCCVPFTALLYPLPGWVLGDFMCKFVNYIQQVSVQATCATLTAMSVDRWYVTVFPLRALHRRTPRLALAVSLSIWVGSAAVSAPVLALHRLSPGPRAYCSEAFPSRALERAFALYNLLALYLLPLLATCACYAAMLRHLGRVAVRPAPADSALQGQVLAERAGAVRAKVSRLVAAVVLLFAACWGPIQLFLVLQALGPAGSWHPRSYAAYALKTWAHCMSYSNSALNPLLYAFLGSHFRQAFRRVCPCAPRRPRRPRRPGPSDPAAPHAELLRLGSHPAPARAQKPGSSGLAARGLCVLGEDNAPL
# Gonadotropin-releasing hormone receptor (Homo sapiens), sequence (P30968 whole entry, looked up): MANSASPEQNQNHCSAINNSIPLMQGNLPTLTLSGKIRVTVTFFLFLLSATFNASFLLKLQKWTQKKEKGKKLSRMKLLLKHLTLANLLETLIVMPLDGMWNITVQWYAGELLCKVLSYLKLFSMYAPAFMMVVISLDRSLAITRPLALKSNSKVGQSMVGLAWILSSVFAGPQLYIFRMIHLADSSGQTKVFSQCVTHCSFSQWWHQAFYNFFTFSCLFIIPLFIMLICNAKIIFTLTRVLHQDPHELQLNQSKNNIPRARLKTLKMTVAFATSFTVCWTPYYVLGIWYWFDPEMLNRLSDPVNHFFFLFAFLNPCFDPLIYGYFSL
# Beta-2 adrenergic receptor (Homo sapiens), sequence (P07550 whole entry, looked up): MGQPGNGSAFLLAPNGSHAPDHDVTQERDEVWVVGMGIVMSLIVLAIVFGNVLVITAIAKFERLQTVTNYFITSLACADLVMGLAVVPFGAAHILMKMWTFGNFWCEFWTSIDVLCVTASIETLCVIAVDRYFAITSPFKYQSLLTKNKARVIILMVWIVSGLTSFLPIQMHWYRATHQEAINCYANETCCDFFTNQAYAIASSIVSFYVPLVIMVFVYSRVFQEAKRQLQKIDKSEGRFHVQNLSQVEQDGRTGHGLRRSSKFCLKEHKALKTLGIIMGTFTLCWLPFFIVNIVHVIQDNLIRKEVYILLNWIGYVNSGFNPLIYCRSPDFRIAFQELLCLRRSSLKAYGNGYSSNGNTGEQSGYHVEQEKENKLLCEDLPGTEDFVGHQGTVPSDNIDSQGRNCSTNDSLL
# 5-hydroxytryptamine receptor 2A (Homo sapiens), sequence (P28223 whole entry, looked up): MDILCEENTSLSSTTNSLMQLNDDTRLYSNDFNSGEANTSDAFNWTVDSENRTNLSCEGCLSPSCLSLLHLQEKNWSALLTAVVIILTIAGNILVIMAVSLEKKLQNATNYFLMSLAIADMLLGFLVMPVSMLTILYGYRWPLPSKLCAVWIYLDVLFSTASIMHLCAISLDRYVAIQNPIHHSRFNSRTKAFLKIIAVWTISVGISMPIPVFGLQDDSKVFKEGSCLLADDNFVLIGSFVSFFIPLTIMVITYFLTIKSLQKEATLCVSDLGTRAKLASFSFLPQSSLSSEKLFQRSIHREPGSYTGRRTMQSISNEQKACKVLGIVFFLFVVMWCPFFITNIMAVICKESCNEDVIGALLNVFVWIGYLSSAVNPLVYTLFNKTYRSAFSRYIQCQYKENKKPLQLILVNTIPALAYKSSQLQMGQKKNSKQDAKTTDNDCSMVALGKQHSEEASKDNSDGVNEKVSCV
# Muscarinic acetylcholine receptor M1 (Homo sapiens), sequence (P11229 whole entry, looked up): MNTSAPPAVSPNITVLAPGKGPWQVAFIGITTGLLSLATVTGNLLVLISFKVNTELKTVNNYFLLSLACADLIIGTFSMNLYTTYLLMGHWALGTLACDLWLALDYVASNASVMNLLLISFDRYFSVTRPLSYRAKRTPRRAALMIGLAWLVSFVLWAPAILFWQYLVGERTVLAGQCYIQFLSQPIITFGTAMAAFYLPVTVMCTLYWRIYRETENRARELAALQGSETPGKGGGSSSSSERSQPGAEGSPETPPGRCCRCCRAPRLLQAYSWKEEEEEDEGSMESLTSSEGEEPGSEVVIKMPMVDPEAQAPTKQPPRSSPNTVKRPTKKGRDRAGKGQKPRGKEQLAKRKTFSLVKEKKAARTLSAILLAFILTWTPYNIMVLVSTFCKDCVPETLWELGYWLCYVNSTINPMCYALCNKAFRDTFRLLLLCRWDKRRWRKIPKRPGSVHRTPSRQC
# D(2) dopamine receptor (Homo sapiens), sequence (P14416 whole entry, looked up): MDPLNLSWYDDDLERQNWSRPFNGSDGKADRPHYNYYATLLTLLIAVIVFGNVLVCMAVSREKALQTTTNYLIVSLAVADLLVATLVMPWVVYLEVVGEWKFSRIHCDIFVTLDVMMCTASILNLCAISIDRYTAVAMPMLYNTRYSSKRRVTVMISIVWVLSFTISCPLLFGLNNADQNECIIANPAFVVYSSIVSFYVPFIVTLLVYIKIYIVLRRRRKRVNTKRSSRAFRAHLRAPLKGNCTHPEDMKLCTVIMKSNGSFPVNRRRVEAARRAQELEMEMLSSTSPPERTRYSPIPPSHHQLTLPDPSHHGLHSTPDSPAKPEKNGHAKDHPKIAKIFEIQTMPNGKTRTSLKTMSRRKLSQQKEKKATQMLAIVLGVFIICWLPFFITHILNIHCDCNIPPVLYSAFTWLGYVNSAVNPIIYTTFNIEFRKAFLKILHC
compound,measurement,setting,value
CCCCOCC(C)O (configuration not stated),Potency,[1],inactive
same,Potency,[2],inactive
same,Potency,[3],inactive
same,outcome,[4],inactive
same,outcome,[5],inactive
same,Potency,[6],inactive
same,Potency,[7],inactive
same,Potency,[8],inactive
same,Potency,[9],inactive
same,Potency,[10],inactive
same,Potency,[11],inactive
same,Potency,[12],inactive
same,Potency,[13],inactive
same,Potency,[14],inactive
same,Potency,[15],inactive
same,Potency,[16],inactive
same,Potency,[17],inactive
same,Potency,[18],inactive
same,Potency,[19],inactive
Cc1ccc(C=O)s1,Potency,[1],inactive
same,Potency,[2],68.6 µM (active)
same,Potency,[3],inactive
same,outcome,[4],inactive
same,outcome,[5],inactive
same,Potency,[6],inactive
same,Potency,[7],inactive
same,Potency,[8],40.8 µM (active)
same,Potency,[9],inactive
same,Potency,[10],inactive
same,Potency,[11],inactive
same,Potency,[12],inactive
same,Potency,[13],inactive
same,Potency,[14],inactive
same,Potency,[15],inactive
same,Potency,[16],inactive
same,Potency,[20],inactive
same,Potency,[18],inactive
same,Potency,[19],inactive
CC1=CC(O)CC(C)(C)C1 (configuration not stated),Potency,[1],inactive
same,Potency,[2],inactive
same,Potency,[3],inactive
same,outcome,[4],inactive
same,outcome,[5],inactive
same,Potency,[6],inactive
same,Potency,[7],inactive
same,Potency,[8],inactive
same,Potency,[9],inactive
same,Potency,[10],inactive
same,Potency,[12],inactive
same,Potency,[13],inactive
same,Potency,[14],inactive
same,Potency,[15],inactive
same,Potency,[16],inactive
same,Potency,[17],inactive
same,Potency,[20],inactive
same,Potency,[18],inactive
same,Potency,[19],inactive
C=CC(=C)CC/C=C(\C)CCC=C(C)C,"activity change, negative = cytotoxicity",[1],-0.584% [at 19 µM]
same,"activity, positive = activation",[2],7.55% [at 19 µM]
same,activity change,[3],"1.61% [at 11.8 µM, active compounds read high]"
same,activation,[4],5.69% [at 15.8 µM]
same,activation,[5],-1.2% [at 11.8 µM]
same,activation,[6],-0.261% [at 13.5 µM]
same,activation,[7],0.56% [at 13.6 µM]
same,"activity change, negative = cytotoxicity",[8],1.39% [at 13.5 µM]
same,"activity change, negative = cytotoxicity",[9],2.84% [at 13.5 µM]
same,activation,[10],-2.41% [at 13.5 µM]
same,"activity, negative = inhibition",[11],22.2% [at 12.7 µM]
same,activation,[12],6.61% [at 15.9 µM]
same,activation,[14],-0.116% [at 15.8 µM]
same,activation,[15],0.237% [at 19 µM]
same,"activity change, negative = inhibition",[16],1.53% [at 18.9 µM]
same,"activity change, negative = inhibition",[17],10.9% [at 19 µM]
same,Potency,[20],inactive
same,activation,[18],-0.761% [at 19 µM]
CC1=CCC2C(C1)C2(C)C (configuration not stated),Potency,[1],inactive
same,Potency,[2],inactive
same,Potency,[3],inactive
same,outcome,[4],inactive
same,outcome,[5],inactive
same,Potency,[6],inactive
same,Potency,[7],inactive
same,Potency,[8],inactive
same,Potency,[9],inactive
same,Potency,[10],inactive
same,Potency,[11],inactive
same,Potency,[12],inactive
same,Potency,[13],inactive
same,Potency,[16],inactive
same,Potency,[17],27.3 µM (active)
same,Potency,[19],inactive
CCCCCCCCCCCCCCCCCCOS(=O)(=O)O,Potency,[1],68.6 µM (active)
same,Potency,[2],inactive
same,Potency,[3],inactive
same,outcome,[4],inactive
same,outcome,[5],inactive
same,Potency,[6],inactive
same,Potency,[7],inactive
same,Potency,[8],inactive
same,Potency,[9],inactive
same,Potency,[10],inactive
same,Potency,[11],inactive
same,Potency,[13],inactive
same,Potency,[14],inactive
same,Potency,[15],inactive
same,Potency,[16],inactive
same,Potency,[18],inactive
same,Potency,[19],inactive
Cc1cc(C)cc([N+](=O)[O-])c1,Potency,[1],inactive
same,Potency,[2],inactive
same,Potency,[3],inactive
same,outcome,[4],inactive
same,outcome,[5],inactive
same,Potency,[6],inactive
same,Potency,[7],inactive
same,Potency,[8],inactive
same,Potency,[9],inactive
same,Potency,[10],inactive
same,Potency,[11],inactive
same,Potency,[12],inactive
same,Potency,[13],inactive
same,Potency,[14],inactive
same,Potency,[15],inactive
same,Potency,[16],inactive
same,Potency,[18],inactive
same,Potency,[19],inactive
COC(=O)CS,Potency,[1],inactive
same,Potency,[2],52.4 µM (active)
same,Potency,[3],inactive
same,outcome,[4],inactive
same,outcome,[5],inactive
same,Potency,[6],inactive
same,Potency,[7],inactive
same,Potency,[8],inactive
same,Potency,[9],inactive
same,Potency,[10],inactive
same,Potency,[11],inactive
same,Potency,[12],inactive
same,Potency,[14],inactive
same,Potency,[15],inactive
same,Potency,[17],inactive
same,Potency,[19],inactive
